Assay results reported in the supplement of paper PMC3334620.
The full ranking holds about 33,000 sequences; the median of “E-score (-0.5 to 0.5)” is about -0.041, and the highest 2% start at about 0.37. Only a selection was taken, and the highest values are over-represented in it overall.

Biological target: T1, Ecm22 (UniProt Q05958)
T1 sequence: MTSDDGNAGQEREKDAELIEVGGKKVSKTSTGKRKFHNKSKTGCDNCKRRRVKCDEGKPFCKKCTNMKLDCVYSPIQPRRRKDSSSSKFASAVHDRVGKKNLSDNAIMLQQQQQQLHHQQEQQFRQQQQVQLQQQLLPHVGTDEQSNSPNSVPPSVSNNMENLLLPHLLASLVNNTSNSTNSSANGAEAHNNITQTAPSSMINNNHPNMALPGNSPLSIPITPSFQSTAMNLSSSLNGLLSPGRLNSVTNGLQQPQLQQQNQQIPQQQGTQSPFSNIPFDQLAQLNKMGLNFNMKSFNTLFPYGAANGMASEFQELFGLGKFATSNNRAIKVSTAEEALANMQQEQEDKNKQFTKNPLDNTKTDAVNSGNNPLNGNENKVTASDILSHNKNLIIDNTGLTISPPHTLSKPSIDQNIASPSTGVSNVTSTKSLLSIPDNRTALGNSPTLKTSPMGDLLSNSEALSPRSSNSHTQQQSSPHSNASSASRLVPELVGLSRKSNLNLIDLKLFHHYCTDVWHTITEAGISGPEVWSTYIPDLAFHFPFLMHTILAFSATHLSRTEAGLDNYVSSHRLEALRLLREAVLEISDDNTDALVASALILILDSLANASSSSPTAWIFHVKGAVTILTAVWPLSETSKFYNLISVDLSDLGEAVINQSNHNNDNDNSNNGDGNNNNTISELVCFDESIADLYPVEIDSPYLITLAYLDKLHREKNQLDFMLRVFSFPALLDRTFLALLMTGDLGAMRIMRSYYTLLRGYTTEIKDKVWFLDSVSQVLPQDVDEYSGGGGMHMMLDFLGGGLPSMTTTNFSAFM
Test: PBM E-score (8-mer binding enrichment) (E-score (-0.5 to 0.5)); higher = stronger / more preferred TF binding
Settings: protein concentration: 200 nM; construct: GST-full length
Procedure, shortened: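 PURExpress in vitro transcription/translation supplied GST-tagged yeast transcription factors, either full-length or DNA-binding domain. Applied at about 100-200 nM to universal all-10-mer Agilent arrays double-stranded by primer extension, the bound protein was detected with fluorescent anti-GST. E-scores, modified Wilcoxon-Mann-Whitney statistics, were given by the Universal PBM Analysis Suite to ungapped eight-base words pooled with their reverse complements after masliner normalisation.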

Row | Sequence | PBM E-score
1 | TCGACAAA | 0.178
2 | AAACGGAC | 0.307
3 | CCGAGAAA | 0.247
4 | CAACGAGG | 0.343
5 | AGTTCCCA | 0.0586
6 | CTGGGAAC | 0.132
7 | TCACGAAA | -0.00573
8 | AGCAACGC | 0.0942
9 | CACGAGTA | 0.157
10 | CATTAGGG | -0.168
11 | CAGGGTGA | -0.192
12 | TTACGGAA | 0.266
13 | ACGGTTTA | 0.0698
14 | AGCGGGTA | 0.107
15 | AGGATTAG | -0.0677
16 | CCCATTAC | -0.101
17 | ACATCGTG | 0.0443
18 | TCTATGCA | -0.148
19 | GAGGGATC | -0.0216
20 | CCCGAGCG | 0.173
21 | AAGTCGTA | 0.433

Row | Sequence | PBM E-score
22 | AGCTCAGG | -0.211
23 | TCATACCA | -0.0984
24 | ACGGTAAC | 0.151
25 | TACGTATA | 0.401
26 | CCCGTAAA | 0.32
27 | GAGTCACA | 0.0764
28 | ACAAACGG | 0.226
29 | AGCGCCGC | -0.188
30 | GCCTCGGA | 0.175
31 | CTACGACC | 0.413
32 | CATATCCA | -0.0799
33 | CGCACGCA | 0.141
34 | ATACGGGG | 0.386
35 | ATAGACAT | -0.0449
36 | ACGTTCCC | 0.269
37 | CATACGCG | 0.269
38 | ATCGACAG | 0.00794
39 | TGTTCTAA | -0.023
40 | CCTAAAAG | -0.201
41 | CTCCTTCC | -0.152
42 | GAAAACGA | 0.306

Row | Sequence | PBM E-score
43 | CGATCAGC | 0.09
44 | GGGTACAA | -0.0303
45 | TCGTAGAA | 0.384
46 | CGTCGATC | 0.0984
47 | AGACGAAA | 0.194
48 | ACCGGATG | 0.0481
49 | AAGCCATA | -0.0528
50 | ACGAGTAC | 0.421
51 | CATAAACG | 0.437
52 | ACCGTAGC | 0.163
53 | CGTAGCTC | 0.32
54 | CGTACCGA | 0.447
55 | ATGAGCGG | -0.0285
56 | TATACTGA | 0.182
57 | ATGTATAC | 0.179
58 | CCGCTGAA | -0.00985
59 | GGTACGCA | 0.263
60 | AGGATCCT | 0.134
61 | AGGGTACC | -0.323
62 | ACGAGCGT | 0.389
63 | CTGCCTCA | -0.257

Row | Sequence | PBM E-score
64 | CGTATAAA | 0.477
65 | AGTACCTC | -0.19
66 | ATCGTGTA | 0.25
67 | ATAAGCGA | 0.332
68 | ACTCGGTC | 0.229
69 | AGCTCGTA | 0.477
70 | ACCGAGTG | 0.159
71 | TCCGAAGA | 0.0982
72 | CACTCGGA | 0.198
73 | CACCATGG | -0.173
74 | CACAATTC | -0.0282
75 | ACGAGCTA | 0.39
76 | TAAACAAA | 0.114
77 | CACGAGGC | 0.171
78 | AGGCCTGA | -0.274
79 | CCCGTACC | 0.446
80 | ACTTTACG | 0.394
81 | ACTTTCCA | -0.205
82 | CATCGTCC | 0.0413
83 | ATCATACC | 0.00527
84 | CTTTACGA | 0.464
